Here are results for one sequence from PMC7862700, “An all-to-all approach to the identification of sequence-specific readers for epigenetic DNA modifications on cytosine”.

Common to all, as to assay: DAPPL (digital affinity profiling via proximity ligation, sequencing); 10 mM Tris-HCl pH 7.5, 50 mM NaCl, 1 mM DTT, 4% glycerol, room temperature, 30 min; GST-TFs on glutathione beads, 16-mer random dsDNA library, 0.1% formaldehyde crosslink after washing; high values mean tight binding
Test [1] addresses T1, FLI1 (Homo sapiens, UniProt Q01543 1-452).
T1 sequence: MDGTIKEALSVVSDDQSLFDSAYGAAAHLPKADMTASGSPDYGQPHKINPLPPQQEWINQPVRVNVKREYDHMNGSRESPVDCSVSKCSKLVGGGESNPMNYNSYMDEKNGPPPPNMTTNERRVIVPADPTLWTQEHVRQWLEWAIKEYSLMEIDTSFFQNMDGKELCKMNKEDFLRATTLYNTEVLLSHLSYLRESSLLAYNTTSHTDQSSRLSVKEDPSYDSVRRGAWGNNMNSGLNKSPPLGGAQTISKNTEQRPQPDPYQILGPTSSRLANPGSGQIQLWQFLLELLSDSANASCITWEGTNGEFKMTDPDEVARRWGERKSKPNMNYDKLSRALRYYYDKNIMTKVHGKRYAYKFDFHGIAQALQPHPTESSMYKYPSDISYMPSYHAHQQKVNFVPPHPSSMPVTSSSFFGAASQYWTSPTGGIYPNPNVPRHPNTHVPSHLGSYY
The note with it: protein: recombinant; tags: N-terminal GST; dsDNA, one strand shown. An outline of the steps:
(§1)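 The binding signal reported is, for every hexamer, its read frequency for a factor over its read frequency for the tag-only sample. Reads came from pools of yeast-expressed, GST-fused human transcription factors on glutathione beads, barcoded with DNA and mixed with that sample, which were incubated with 200 nmole of a random double-stranded 16-mer DNA library in Tris/NaCl/DTT/glycerol buffer at room temperature for 30 min. After washing, the pools were crosslinked with 0.1% formaldehyde, proximity-ligated with BsaI/T4 ligase for 1 h at 37 °C, PCR-amplified and sequenced on an Illumina NextSeq500.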

In test [2] the target is T2, ELK1 (Homo sapiens, UniProt P19419 1-428).
T2 sequence: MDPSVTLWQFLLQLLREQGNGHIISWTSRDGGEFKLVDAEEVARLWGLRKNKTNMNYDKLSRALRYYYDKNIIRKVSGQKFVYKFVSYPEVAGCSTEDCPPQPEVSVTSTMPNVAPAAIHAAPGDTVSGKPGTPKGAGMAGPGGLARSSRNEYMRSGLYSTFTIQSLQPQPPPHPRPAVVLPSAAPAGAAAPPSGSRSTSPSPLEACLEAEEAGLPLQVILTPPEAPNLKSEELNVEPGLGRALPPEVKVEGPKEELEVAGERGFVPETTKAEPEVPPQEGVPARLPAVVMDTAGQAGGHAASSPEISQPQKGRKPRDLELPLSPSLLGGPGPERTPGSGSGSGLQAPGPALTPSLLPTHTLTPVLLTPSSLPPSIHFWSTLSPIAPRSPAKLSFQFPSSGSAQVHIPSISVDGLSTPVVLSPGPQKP
As to conditions: protein: recombinant; tags: N-terminal GST; dsDNA, one strand shown. The method, boiled down:
as §1

Test [3] deals with T3, GABPA (Homo sapiens, UniProt Q06546 1-454).
T3 sequence: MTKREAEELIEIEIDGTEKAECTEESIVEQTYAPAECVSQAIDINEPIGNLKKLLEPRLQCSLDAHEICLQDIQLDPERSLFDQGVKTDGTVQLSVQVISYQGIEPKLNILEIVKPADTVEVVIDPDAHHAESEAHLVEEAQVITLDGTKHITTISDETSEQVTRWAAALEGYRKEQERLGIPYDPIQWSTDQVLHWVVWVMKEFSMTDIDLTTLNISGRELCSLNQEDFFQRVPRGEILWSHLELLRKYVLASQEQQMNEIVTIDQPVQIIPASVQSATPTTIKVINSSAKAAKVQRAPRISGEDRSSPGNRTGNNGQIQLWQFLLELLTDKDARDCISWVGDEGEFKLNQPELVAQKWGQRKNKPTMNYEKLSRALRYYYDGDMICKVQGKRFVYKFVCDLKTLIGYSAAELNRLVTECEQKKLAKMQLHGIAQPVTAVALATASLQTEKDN
As to conditions: protein: recombinant; tags: N-terminal GST; dsDNA, one strand shown. The method, boiled down:
as §1

In test [4] the target is T4, ERG (Homo sapiens, UniProt P11308 1-479).
T4 sequence: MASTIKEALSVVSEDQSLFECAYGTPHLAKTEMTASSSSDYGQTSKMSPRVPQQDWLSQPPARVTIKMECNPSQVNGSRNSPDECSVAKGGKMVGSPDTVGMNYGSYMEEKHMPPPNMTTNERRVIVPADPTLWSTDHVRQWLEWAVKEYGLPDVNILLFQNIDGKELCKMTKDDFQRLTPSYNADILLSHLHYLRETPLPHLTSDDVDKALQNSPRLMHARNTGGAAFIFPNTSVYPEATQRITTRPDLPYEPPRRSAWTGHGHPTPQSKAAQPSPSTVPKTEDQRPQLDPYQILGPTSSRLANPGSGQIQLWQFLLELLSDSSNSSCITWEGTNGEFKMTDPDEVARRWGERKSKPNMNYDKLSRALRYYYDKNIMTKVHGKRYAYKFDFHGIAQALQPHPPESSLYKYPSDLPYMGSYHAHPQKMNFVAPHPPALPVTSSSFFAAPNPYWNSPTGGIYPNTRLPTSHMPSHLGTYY
The note with it: protein: recombinant; tags: N-terminal GST; dsDNA, one strand shown. The method, boiled down: as §1

Test [5] concerns the target ELF1 (Homo sapiens, UniProt P32519 1-619). As to conditions: protein: recombinant; tags: N-terminal GST; dsDNA, one strand shown. The method, boiled down: as §1
Test [6] addresses T5, EHF (Homo sapiens, UniProt Q9NZC4 1-300).
T5 sequence: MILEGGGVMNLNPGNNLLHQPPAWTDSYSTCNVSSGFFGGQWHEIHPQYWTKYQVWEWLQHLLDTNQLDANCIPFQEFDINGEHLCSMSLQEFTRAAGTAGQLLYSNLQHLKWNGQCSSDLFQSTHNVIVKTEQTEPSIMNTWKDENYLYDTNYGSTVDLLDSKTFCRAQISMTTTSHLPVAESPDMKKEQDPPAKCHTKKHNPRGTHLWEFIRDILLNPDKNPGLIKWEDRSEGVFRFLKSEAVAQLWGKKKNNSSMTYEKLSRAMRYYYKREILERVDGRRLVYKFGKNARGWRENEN
The note with it: protein: recombinant; tags: N-terminal GST; dsDNA, one strand shown. The method, boiled down: as §1

The target of test [7] is SPI1 (Homo sapiens, UniProt P17947 1-270). The note with it: protein: recombinant; tags: N-terminal GST; dsDNA, one strand shown. An outline of the steps: as §1
In test [8] the target is SPIB (Homo sapiens, UniProt Q01892 1-262). As to conditions: protein: recombinant; tags: N-terminal GST; dsDNA, one strand shown. An outline of the steps: as §1
Test [9] concerns the target T6, ELK3 (Homo sapiens, UniProt P41970 1-407).
T6 sequence: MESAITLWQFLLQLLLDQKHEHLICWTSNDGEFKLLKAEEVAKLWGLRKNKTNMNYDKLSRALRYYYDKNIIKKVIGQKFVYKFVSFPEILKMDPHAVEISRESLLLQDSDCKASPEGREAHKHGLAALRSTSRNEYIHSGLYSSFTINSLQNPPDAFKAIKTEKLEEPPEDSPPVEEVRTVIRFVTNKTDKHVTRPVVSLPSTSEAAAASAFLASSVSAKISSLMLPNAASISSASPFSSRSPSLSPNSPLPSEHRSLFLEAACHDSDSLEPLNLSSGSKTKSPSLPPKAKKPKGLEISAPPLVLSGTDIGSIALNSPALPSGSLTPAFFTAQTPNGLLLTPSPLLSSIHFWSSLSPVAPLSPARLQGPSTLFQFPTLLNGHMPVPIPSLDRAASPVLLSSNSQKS
The note with it: protein: recombinant; tags: N-terminal GST; dsDNA, one strand shown. An outline of the steps: as §1

Test [10] deals with T7, FEV (Homo sapiens, UniProt Q99581 1-238).
T7 sequence: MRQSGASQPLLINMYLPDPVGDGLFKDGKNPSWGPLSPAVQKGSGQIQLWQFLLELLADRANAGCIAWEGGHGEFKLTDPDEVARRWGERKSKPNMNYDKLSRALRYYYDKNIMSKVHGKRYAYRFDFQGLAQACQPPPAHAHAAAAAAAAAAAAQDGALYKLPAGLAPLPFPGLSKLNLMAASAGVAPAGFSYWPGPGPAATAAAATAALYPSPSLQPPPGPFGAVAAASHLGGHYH
The note with it: protein: recombinant; tags: N-terminal GST; dsDNA, one strand shown. An outline of the steps:
as §1

Test [11] concerns the target ETV5 (Homo sapiens, UniProt P41161 1-510). The note with it: protein: recombinant; tags: N-terminal GST; dsDNA, one strand shown. The method, boiled down: as §1
Test [12] concerns the target HSF1 (Homo sapiens, UniProt Q00613 1-529). The note with it: protein: recombinant; tags: N-terminal GST; chain copies: 3; dsDNA, one strand shown. An outline of the steps: as §1
For test [13], the target named is T8, SPIC (Homo sapiens, UniProt Q8N5J4 1-248).
T8 sequence: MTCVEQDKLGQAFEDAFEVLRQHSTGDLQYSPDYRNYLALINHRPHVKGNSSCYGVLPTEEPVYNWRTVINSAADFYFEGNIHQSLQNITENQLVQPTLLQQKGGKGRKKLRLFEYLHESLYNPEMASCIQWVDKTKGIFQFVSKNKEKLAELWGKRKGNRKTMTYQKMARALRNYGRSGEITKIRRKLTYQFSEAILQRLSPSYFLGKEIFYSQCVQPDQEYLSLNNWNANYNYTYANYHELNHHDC
As to conditions: protein: recombinant; tags: N-terminal GST; dsDNA, one strand shown. An outline of the steps: as §1

Test [14] addresses ELF4 (Homo sapiens, UniProt Q99607 1-663). As to conditions: protein: recombinant; tags: N-terminal GST; dsDNA, one strand shown. An outline of the steps: as §1
Test [15] addresses T9, ELK4 (Homo sapiens, UniProt P28324-2 1-405).
T9 sequence: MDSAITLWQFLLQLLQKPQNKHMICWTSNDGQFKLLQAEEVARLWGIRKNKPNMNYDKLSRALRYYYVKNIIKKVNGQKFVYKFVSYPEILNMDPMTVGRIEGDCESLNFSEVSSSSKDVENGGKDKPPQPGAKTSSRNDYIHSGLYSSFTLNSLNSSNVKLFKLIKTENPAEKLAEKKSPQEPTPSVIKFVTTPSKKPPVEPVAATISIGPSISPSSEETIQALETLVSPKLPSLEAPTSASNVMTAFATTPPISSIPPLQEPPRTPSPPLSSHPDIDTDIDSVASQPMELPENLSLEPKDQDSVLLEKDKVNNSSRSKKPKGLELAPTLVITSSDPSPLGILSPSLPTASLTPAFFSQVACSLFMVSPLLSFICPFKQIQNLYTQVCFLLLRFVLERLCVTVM
The note with it: protein: recombinant; tags: N-terminal GST; dsDNA, one strand shown. The method, boiled down: as §1

Test [16] has as its target T10, ETV2 (Homo sapiens, UniProt O00321 1-342).
T10 sequence: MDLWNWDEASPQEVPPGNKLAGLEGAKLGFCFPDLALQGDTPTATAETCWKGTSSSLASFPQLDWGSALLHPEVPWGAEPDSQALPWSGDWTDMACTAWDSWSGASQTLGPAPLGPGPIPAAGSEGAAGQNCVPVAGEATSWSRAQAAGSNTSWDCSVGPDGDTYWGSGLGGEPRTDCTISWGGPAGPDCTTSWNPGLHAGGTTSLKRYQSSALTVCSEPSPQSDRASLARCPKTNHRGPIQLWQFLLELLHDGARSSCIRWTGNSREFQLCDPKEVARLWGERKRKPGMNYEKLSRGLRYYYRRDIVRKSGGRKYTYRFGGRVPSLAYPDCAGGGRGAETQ
The note with it: protein: recombinant; tags: N-terminal GST; dsDNA, one strand shown. An outline of the steps:
as §1

The target in test [17] is T11, ELF3 (Homo sapiens, UniProt P78545 1-371).
T11 sequence: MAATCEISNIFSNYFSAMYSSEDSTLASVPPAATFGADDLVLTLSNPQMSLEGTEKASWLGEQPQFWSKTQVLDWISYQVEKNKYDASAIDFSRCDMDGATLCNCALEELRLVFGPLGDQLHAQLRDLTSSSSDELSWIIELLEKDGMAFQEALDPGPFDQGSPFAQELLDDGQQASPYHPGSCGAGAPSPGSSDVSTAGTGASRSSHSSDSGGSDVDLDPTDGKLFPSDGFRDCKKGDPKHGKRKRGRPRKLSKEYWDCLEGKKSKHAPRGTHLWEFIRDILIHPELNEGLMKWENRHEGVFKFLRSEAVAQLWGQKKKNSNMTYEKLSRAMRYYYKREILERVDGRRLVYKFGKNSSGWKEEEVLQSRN
As to conditions: protein: recombinant; tags: N-terminal GST; dsDNA, one strand shown. The method, boiled down: as §1

The target of test [18] is CRX (Homo sapiens, UniProt O43186 1-299). As to conditions: protein: recombinant; tags: N-terminal GST; dsDNA, one strand shown. The method, boiled down: as §1
Test [19] concerns the target ETV1 (Homo sapiens, UniProt P50549 1-477). The note with it: protein: recombinant; tags: N-terminal GST; dsDNA, one strand shown. The method, boiled down:
as §1

Sequence of ELF1 (P32519 whole entry): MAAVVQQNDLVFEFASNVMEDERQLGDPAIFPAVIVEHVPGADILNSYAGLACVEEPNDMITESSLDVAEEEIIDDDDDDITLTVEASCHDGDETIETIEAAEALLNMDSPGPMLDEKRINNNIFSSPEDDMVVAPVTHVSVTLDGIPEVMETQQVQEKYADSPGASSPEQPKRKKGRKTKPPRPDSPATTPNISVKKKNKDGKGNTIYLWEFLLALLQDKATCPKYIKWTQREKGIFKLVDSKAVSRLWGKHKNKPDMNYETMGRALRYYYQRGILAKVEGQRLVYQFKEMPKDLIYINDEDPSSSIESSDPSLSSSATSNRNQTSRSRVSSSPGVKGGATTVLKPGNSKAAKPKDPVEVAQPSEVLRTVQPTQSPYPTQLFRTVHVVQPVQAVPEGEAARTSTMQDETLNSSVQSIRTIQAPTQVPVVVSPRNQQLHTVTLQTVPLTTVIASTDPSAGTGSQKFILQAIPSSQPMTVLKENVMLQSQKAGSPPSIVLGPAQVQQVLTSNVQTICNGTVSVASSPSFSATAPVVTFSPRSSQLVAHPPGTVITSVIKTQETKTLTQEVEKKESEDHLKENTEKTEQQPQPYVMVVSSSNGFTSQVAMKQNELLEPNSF
Sequence of ETV1 (P50549 whole entry): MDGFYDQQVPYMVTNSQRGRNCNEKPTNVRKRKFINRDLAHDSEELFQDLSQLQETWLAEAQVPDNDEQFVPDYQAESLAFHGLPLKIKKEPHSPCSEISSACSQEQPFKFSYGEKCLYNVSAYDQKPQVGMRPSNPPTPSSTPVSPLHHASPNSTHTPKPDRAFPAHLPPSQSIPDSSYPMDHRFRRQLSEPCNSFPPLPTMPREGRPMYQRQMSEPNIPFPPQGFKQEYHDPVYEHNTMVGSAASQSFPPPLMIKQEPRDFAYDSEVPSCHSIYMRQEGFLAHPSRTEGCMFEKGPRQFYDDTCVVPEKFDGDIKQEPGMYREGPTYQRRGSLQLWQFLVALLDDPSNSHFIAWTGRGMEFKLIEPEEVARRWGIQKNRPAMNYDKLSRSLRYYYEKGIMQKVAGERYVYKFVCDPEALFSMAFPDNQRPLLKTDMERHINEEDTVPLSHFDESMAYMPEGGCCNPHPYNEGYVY
Sequence of HSF1 (Q00613 whole entry): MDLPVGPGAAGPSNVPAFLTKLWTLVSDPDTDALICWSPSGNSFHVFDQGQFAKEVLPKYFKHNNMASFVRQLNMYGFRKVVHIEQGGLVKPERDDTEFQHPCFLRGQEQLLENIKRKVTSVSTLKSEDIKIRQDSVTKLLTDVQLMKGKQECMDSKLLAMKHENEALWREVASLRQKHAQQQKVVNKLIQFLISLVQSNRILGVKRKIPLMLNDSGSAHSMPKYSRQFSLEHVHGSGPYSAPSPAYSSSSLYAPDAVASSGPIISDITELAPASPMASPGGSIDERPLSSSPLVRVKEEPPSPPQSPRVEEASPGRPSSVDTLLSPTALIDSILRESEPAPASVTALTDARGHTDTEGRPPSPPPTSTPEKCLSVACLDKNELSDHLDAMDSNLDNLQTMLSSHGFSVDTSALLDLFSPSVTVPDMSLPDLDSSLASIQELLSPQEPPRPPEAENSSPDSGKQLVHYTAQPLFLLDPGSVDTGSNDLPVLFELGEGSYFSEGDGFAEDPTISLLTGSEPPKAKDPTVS
Sequence of ELF4 (Q99607 whole entry): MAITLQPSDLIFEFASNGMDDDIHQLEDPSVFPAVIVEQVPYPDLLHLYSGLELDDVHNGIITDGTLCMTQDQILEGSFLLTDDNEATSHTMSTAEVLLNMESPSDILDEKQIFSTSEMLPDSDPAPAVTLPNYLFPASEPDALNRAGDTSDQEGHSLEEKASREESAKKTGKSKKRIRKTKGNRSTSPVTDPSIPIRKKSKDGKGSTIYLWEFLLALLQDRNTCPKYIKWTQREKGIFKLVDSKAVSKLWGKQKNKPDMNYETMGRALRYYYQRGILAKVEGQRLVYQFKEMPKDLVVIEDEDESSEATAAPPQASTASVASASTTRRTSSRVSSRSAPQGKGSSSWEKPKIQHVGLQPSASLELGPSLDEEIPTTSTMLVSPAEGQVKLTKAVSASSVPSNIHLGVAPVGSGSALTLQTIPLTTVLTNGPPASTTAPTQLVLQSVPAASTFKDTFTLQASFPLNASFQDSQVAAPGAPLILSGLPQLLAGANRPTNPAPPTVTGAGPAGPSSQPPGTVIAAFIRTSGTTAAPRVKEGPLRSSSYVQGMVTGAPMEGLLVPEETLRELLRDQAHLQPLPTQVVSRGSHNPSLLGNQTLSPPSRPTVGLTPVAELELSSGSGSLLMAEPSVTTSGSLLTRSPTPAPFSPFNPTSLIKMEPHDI
Sequence of ETV5 (P41161 whole entry): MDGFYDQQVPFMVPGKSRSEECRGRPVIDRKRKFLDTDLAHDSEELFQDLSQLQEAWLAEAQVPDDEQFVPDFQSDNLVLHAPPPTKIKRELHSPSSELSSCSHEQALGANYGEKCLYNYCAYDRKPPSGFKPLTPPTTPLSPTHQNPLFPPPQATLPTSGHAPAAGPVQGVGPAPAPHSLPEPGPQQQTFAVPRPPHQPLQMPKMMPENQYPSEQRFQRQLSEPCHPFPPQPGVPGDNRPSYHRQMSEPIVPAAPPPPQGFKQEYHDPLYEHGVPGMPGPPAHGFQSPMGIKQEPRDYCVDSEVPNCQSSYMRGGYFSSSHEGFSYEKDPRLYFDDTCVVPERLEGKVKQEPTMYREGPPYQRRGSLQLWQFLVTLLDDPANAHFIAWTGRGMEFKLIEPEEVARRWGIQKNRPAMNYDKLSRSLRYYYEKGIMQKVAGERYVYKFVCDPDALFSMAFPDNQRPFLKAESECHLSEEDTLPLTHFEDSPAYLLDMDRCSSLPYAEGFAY
Sequence of SPIB (Q01892 whole entry): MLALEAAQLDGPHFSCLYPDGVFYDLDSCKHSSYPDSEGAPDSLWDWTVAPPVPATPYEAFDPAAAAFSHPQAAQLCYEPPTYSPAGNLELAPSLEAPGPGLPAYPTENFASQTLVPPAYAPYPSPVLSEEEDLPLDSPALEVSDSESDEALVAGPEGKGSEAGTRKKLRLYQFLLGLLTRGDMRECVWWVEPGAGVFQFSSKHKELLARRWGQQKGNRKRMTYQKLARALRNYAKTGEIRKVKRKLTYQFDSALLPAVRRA
Sequence of CRX (O43186 whole entry): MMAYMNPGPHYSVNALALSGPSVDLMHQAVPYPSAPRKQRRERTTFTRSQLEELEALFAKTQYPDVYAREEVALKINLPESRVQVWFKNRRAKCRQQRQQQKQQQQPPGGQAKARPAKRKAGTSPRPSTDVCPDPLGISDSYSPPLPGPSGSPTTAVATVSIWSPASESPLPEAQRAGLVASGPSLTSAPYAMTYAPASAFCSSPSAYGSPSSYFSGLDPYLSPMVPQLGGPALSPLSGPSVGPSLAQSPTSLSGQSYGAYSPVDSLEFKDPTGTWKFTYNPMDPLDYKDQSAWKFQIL

For the sequence TCCCTT, the binding signal was 1.63 fold enrichment (6-mer frequency, TF over GST control) in test [1]; 1.56 fold enrichment (6-mer frequency, TF over GST control) in test [2]; 1.47 fold enrichment (6-mer frequency, TF over GST control) in test [3]; 1.67 fold enrichment (6-mer frequency, TF over GST control) in test [4]; 1.62 fold enrichment (6-mer frequency, TF over GST control) in test [5]; 1.5 fold enrichment (6-mer frequency, TF over GST control) in test [6]. Moreover, the binding signal in test [7] is 1.69 fold enrichment (6-mer frequency, TF over GST control); in test [8], 1.61 fold enrichment (6-mer frequency, TF over GST control); in [9], 1.37 fold enrichment (6-mer frequency, TF over GST control); in [10] it was 1.51 fold enrichment (6-mer frequency, TF over GST control); in test [11] it was 1.5 fold enrichment (6-mer frequency, TF over GST control); in test [12] it was 1.51 fold enrichment (6-mer frequency, TF over GST control). The binding signal in test [13] was 1.66 fold enrichment (6-mer frequency, TF over GST control); in test [14], 1.68 fold enrichment (6-mer frequency, TF over GST control); in test [15] it was 1.41 fold enrichment (6-mer frequency, TF over GST control); in [16], 1.32 fold enrichment (6-mer frequency, TF over GST control); in test [17], 1.5 fold enrichment (6-mer frequency, TF over GST control); in [18] it was 1.69 fold enrichment (6-mer frequency, TF over GST control). Further, in test [19], the binding signal is 1.49 fold enrichment (6-mer frequency, TF over GST control).
